We go through 26 compounds from PubChem BioAssay (EPA / NIEHS).

Experiment [1] can be described thus: ATG_TCF_b_cat_CIS: Attagene CIS-FACTORIAL HepG2 Assay for human T-Cell-Factor with beta-catenin (TCF/b-cat) (AID 2282965). The note with it: HepG2 TCF/beta-catenin cis-reporter transcription, actives raise or lower the signal. The essentials:
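Endogenous transcription factor activity is captured through cis-promoter reporter constructs transiently introduced into human HepG2 liver cells. Induced reporter mRNA is measured after 24 h and fitted bidirectionally relative to DMSO.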

Experiment [2] can be described thus: ATG_TGFb_CIS: Attagene CIS-FACTORIAL HepG2 Assay for human Transforming Growth Factor (TGF) (AID 2282967). The note with it: HepG2 Attagene CIS TGFb reporter, mRNA transcription; actives raise or lower the signal. The essentials: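 Liver HepG2 line, cis-factorial reporter panel, 24 h dosing. Quantitation: RT-PCR products labeled with 6-FAM, cut with HpaI, resolved by capillary electrophoresis; DMSO-referenced bidirectional analysis.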

For experiment [3], the target named is X-box-binding protein 1 (Homo sapiens) (UniProt P17861). The experiment is described as follows: ATG_Xbp1_CIS: Attagene CIS-FACTORIAL HepG2 Assay for human X-box Binding Protein 1 (XBP1) (AID 2282972). The note with it: HepG2 XBP1 cis-element reporter, Attagene multiplex; actives raise or lower the signal. In outline:
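Fluorescence-labelled cDNA fragments from reporter transcripts, separated by capillary electrophoresis, give the signal. Source: HepG2 cells transfected with promoter-driven reporter units, harvested 24 h post-dose. DMSO served as reference for bidirectional curve fitting.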

Experiment [4] in a line: ATG_VDRE_CIS: Attagene CIS-FACTORIAL HepG2 Assay for human Vitamin D Receptor Element (VDRE) (AID 2282968). The note with it: HepG2 VDRE cis-reporter transcription, actives raise or lower the signal. The essentials:
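In transiently transfected HepG2 liver cells, gain or loss of reporter mRNA after 24 h exposure is scored relative to DMSO, using fluorescence detection by capillary electrophoresis of RT-PCR products.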

Experiment [5] in a line: ATG_GAL4_TRANS: Attagene TRANS-FACTORIAL HepG2 Assay for GAL4 (Internal Marker) (AID 2282976; active means hit-call score of the fitted dose curve at least 0.9, where 1 is the maximum). The note with it: HepG2 Attagene TRANS GAL4 internal marker reporter. In outline: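 Background-control readout: GAL4-UAS reporter transcript in transiently transfected HepG2 cells after 24 h compound exposure. Measured by RT-PCR, 6-FAM primer extension, HpaI digest and capillary electrophoresis; gain-of-signal fit versus DMSO.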

In experiment [6] the target is Estrogen-related receptor gamma (Homo sapiens) (UniProt P62508). The experiment is described as follows: ATG_ERRg_TRANS: Attagene TRANS-FACTORIAL HepG2 Assay for human Estrogen-Related Receptor gamma (ERRg) (AID 2282977; active means hit-call score of the fitted dose curve at least 0.9, where 1 is the maximum;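 further: hits increase reporter signal over DMSO so potencies reflect activators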). The note with it: HepG2 Attagene TRANS reporter, ERRg transactivation. The essentials: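 HepG2 cells transiently transfected with multiplexed GAL4-UAS reporter units and chimeric NR-Gal4 constructs were exposed to test chemicals for 24 h. Reporter mRNA was measured by RT-PCR, 6-FAM primer extension, HpaI digestion and capillary electrophoresis; gain-of-signal versus DMSO.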

In experiment [7] the target is Estrogen receptor (Homo sapiens) (UniProt P03372). The experiment is described as follows: ATG_ERa_TRANS: Attagene TRANS-FACTORIAL HepG2 Assay for human Estrogen Receptor alpha (ERa) (AID 2282970; active means hit-call score of the fitted dose curve at least 0.9, where 1 is the maximum). The note with it: HepG2 Attagene TRANS ERa GAL4 reporter, mRNA. The essentials: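 HepG2 cells transiently transfected with multiplexed GAL4-UAS reporter units read out chimeric NR-Gal4 activity. After 24 h compound exposure, reporter mRNA was quantified by RT-PCR, 6-FAM labeling, HpaI digestion and capillary electrophoresis, relative to DMSO.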

Experiment [8] concerns the target Nuclear receptor subfamily 1 group I member 3 (Homo sapiens) (UniProt Q14994). The experiment is described as follows: ATG_CAR_TRANS: Attagene TRANS-FACTORIAL HepG2 Assay for human Constitutive Androstane Receptor (CAR) (AID 2282969; active means hit-call score of the fitted dose curve at least 0.9, where 1 is the maximum;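 further: activators raise reporter mRNA above DMSO so AC50 marks induction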). The note with it: HepG2 Attagene TRANS-FACTORIAL CAR reporter. In outline:
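Readout is reporter mRNA induction, quantified by fluorescent primer extension and capillary electrophoresis after RT-PCR. Cells were HepG2 transiently carrying chimeric NR-Gal4 constructs with GAL4-UAS reporters, treated for 24 h; activity scored upward from DMSO.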

A short description of experiment [9]: ATG_M_19_TRANS: Attagene TRANS-FACTORIAL HepG2 Assay for M19 Transcription Factor (Internal Marker) (AID 2282974; active means hit-call score of the fitted dose curve at least 0.9, where 1 is the maximum). The note with it: HepG2 Attagene TRANS-FACTORIAL M19 internal marker reporter. In outline:
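HepG2 transiently transfected with GAL4-UAS multiplex reporter constructs, exposed 24 h; reporter RNA quantified by RT-PCR, 6-FAM labeling, HpaI digestion and capillary electrophoresis; internal background marker fitted upward versus DMSO.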

What is called AC50 is the concentration at which the activity in the assay is half-maximal.

Each structure is given as a SMILES string. Inconclusive results are not listed. Calls of active or inactive are those of the source. How the source made its calls, unless noted: active means hit-call score of the fitted dose curve at least 0.9, where 1 is the maximum; inactive means score below 0.9.

Chain of X-box-binding protein 1 (Homo sapiens) (P17861 whole entry, looked up, the tested form may be a part): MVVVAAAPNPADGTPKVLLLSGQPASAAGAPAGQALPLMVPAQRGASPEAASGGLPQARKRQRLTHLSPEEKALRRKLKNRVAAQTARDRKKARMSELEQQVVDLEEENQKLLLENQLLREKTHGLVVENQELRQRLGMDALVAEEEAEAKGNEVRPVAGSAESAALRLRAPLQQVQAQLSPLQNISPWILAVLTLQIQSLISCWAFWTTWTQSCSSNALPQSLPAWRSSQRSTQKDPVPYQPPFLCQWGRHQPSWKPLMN
Chain of Estrogen receptor (Homo sapiens) (P03372 whole entry, looked up, the tested form may be a part): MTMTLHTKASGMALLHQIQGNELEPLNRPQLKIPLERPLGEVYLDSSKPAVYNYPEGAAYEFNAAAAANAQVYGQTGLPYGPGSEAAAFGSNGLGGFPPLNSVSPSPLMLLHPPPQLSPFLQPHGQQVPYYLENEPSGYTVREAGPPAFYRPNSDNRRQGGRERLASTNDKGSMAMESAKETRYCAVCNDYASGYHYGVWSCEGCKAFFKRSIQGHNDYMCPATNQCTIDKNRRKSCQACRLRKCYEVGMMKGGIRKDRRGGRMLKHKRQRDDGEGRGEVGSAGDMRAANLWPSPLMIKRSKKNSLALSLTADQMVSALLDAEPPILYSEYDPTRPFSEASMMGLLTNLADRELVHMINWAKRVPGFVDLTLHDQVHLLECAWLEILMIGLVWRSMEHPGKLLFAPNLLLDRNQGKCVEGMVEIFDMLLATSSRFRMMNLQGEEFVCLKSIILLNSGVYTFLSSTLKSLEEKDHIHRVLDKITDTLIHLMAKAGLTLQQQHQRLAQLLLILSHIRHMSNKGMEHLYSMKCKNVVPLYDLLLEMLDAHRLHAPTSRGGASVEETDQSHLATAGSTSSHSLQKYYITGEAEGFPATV
Chain of Estrogen-related receptor gamma (Homo sapiens) (P62508 whole entry, looked up, the tested form may be a part): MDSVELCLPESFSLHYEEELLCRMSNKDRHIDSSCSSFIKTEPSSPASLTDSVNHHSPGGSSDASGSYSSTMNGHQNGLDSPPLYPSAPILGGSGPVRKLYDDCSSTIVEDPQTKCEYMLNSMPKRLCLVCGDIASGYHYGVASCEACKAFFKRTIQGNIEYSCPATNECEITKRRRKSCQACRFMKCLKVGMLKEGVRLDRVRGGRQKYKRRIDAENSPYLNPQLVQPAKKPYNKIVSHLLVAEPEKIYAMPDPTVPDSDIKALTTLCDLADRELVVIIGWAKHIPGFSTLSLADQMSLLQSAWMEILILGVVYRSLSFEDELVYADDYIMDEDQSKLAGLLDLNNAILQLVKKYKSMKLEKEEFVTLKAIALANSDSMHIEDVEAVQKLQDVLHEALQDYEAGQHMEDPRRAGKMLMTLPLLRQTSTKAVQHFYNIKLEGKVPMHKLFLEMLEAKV
Chain of Nuclear receptor subfamily 1 group I member 3 (Homo sapiens) (Q14994 whole entry, looked up, the tested form may be a part): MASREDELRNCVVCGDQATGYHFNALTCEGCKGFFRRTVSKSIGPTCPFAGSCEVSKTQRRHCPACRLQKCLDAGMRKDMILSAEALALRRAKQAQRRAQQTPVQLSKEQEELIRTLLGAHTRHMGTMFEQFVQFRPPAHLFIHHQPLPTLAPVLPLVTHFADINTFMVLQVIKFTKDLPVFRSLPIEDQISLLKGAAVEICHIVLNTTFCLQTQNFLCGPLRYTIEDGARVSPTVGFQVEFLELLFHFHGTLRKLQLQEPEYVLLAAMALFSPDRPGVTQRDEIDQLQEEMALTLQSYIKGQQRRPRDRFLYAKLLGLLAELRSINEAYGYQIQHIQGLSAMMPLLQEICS

Take `Nc1ccc(S(=O)(=O)c2ccc(N)cc2)cc1`: the call in experiment [1], in [2] and in experiment [3] was inactive.

On to `Cc1ccc(Cl)cc1`, for which the compound was called inactive in experiment [1], in [2], in [4] and in [3].

On to `Cc1nc(C)nc(N2C[C@@H](C)N(c3ccnc([C@@H](C)O)n3)[C@@H](C)C2)n1`, for which the compound was classed as inactive in experiment [1], in experiment [2], in experiment [4], in [3], in experiment [5] and in experiment [6].

With `CNC(=O)[C@H]1O[C@@H](n2cnc3c(NCc4cc(Cl)ccc4OCc4cc(C)no4)ncnc32)[C@H](O)[C@@H]1N`, the compound was classed as inactive in experiment [1], in experiment [2], in experiment [4], in [3] and in [5].

Consider `O=[N+]([O-])C(CO)(CO)CO`, for which the call in [1], in experiment [2], in experiment [4], in experiment [3] and in [5] was inactive.

For the compound `O=c1[nH]cc(F)c(=O)[nH]1`, the compound was classed as inactive in [1], in [2], in experiment [4] and in experiment [3].

With `Clc1cc(Cl)c(Cl)cc1Cl`, the outcome in [1], in experiment [2], in experiment [3] and in experiment [6] was inactive.

Regarding `CCCCCCCCCCCCCCCCCC(=O)O`, the outcome in experiment [1], in experiment [2], in experiment [3], in experiment [5] and in [6] was inactive.

Consider `C1CCC(SSC2CCCCC2)CC1`, for which the outcome in experiment [1], in experiment [2], in experiment [4] and in experiment [3] was inactive. Besides, the AC50 in experiment [7] is 27.4 µM (active).

Consider `COCCOC[C@H](CC1(C(=O)NC2CCC(C(=O)O)CC2)CCCC1)C(=O)Oc1ccc2c(c1)CCC2` (some centres not stated), for which the call in experiment [1], in experiment [2], in experiment [7], in experiment [3], in experiment [5] and in [6] was inactive. Further, in [4], the AC50 was 48.5 µM (active).

Consider `CCCCN(CCCC)CCCC`, for which the compound was classed as inactive in experiment [1], in [2], in experiment [4] and in [3].

In the case of `Oc1ccc2ccccc2c1N=Nc1ccccc1`, the compound was called inactive in [1], in experiment [8] and in [3]. Further, the AC50 is 100 µM (active) in [2] and 2.86 µM (active) in [7].

For the compound `COc1ccc(S(=O)(=O)N2C(=O)[C@@](c3ccccc3OC)(N3C[C@H](O)C[C@H]3C(=O)N(C)C)c3cc(Cl)ccc32)c(OC)c1`, the concentration at half-maximal activity (AC50) was 42.1 µM (active) in experiment [1], 145 µM (active) in experiment [2], 19.8 µM (active) in [4] and 69.5 µM (active) in experiment [3].

Take `O=C(N[C@@H](Cc1ccccc1)[C@@H](O)C(=O)N1C[C@@H](O)[C@@H](O)C1)c1cc2cc(Cl)ccc2[nH]1`: the compound was called inactive in [1], in [2], in experiment [4], in [7] and in experiment [5]. In addition, the AC50 in [3] is 151 µM (active).

With `CCOC(=O)CCC(=O)OCC`, the result in [1], in experiment [2], in experiment [4] and in [3] was inactive.

In the case of `COCCOCCOC`, the compound was called inactive in [1], in [2], in [4], in experiment [7], in experiment [3] and in experiment [5].

For `CCCCCCCCCCO`, the values for the AC50 in experiment [1] and in experiment [3] were 166 µM (active) and 160 µM (active), respectively. Besides, the compound was classed as inactive in experiment [2] and in [4].

Consider `OC[C@@H](O)[C@@H](O)[C@H](O)[C@H](O)CO`, for which the outcome in experiment [1], in experiment [2], in experiment [4], in experiment [3], in experiment [5] and in experiment [6] was inactive.

For the compound `CCCCCCCCCCCC(=O)OC`, the result in experiment [1], in experiment [2], in [4], in [7], in experiment [3] and in [5] was inactive.

`CN1CCN(Cc2cc(-c3ccc4[nH]c(=O)oc4c3)co2)[C@@H](c2ccc(F)cc2)C1`: the results for the AC50 in experiment [1] and in experiment [4] were 25.7 µM (active) and 27.4 µM (active), respectively. Besides, the outcome in experiment [2] and in [3] was inactive.

Consider `Cc1cc(=O)[nH]c(=S)[nH]1`, for which the outcome in [1], in experiment [2], in experiment [4] and in [3] was inactive.

On to `Cc1oc(-c2ccccc2)nc1CCOc1cccc2c1ccn2CCC(=O)O`, for which the outcome in experiment [1], in [2], in experiment [4], in experiment [3] and in experiment [9] was inactive.

Turning to `COc1cc(/C=C/C(=O)CC(=O)/C=C/c2ccc(O)c(OC)c2)ccc1O`, the values for the AC50 in experiment [1], in experiment [4] and in experiment [3] were 27.4 µM (active), 33.4 µM (active) and 33.4 µM (active), respectively. In addition, the call in [2], in experiment [7] and in [6] was inactive.

For the compound `COC(=O)c1ccc(O)cc1`, the compound was classed as inactive in [1], in experiment [2], in [4] and in experiment [3]. Also, the AC50 in [7] is 63.8 µM (active).

On to `COc1cc(-c2nc(NC(=O)c3cc4cc(C)cc(C)c4n3CC(=O)O)sc2CCC2CCCCC2)c(OC)cc1Cl`, for which the AC50 in [1] is 5.17 µM (active); in experiment [2], 26 µM (active); in experiment [4], 7.46 µM (active); in [3], 21.7 µM (active). Besides, the outcome in experiment [7] was inactive.

Consider `COc1cccc2c1C(=O)c1c(O)c3c(c(O)c1C2=O)C[C@@](O)(C(=O)CO)C[C@@H]3O[C@H]1C[C@H](N)[C@H](O)[C@H](C)O1`, for which the AC50 was 1.26 µM (active) in experiment [1], 0.318 µM (active) in [4] and 0.0821 µM (active) in experiment [3]. Besides, the compound was called inactive in experiment [2] and in experiment [6].
